In PubChem BioAssay (NCI):
Compounds without any hit were thinned out: in the full panel of roughly 83,000, 20% have a hit.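 48-hour exposure, single concentration, 96-well plates; percent growth endpoint where 0 means no net growth. Active: below 10.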 The source made the active and inactive calls.

Key:
Assay in all cases: NCI-60 one-dose screen, 48 h (100 = growth as untreated, 0 = no growth, -100 = all killed)
SK-MEL-2 melanoma = conditions: 10 µM unless noted
EKVX NSCLC = conditions: 10 µM unless noted
SN12C renal = conditions: 10 µM unless noted
UO-31 renal = conditions: 10 µM unless noted
TK-10 renal = conditions: 10 µM unless noted
ACHN renal = conditions: 10 µM unless noted
CAKI-1 renal = conditions: 10 µM unless noted
A498 renal = conditions: 10 µM unless noted
CCRF-CEM leukemia = conditions: 10 µM unless noted
MOLT-4 leukemia = conditions: 10 µM unless noted
SR leukemia = conditions: 10 µM unless noted
RPMI-8226 leukemia = conditions: 10 µM unless noted
OVCAR-8 ovarian = conditions: 10 µM unless noted
OVCAR-5 ovarian = conditions: 10 µM unless noted
OVCAR-4 ovarian = conditions: 10 µM
IGROV1 ovarian = conditions: 10 µM unless noted
OVCAR-3 ovarian = conditions: 10 µM unless noted
HS 578T breast = conditions: 10 µM unless noted
NCI/ADR-RES ovarian = conditions: 10 µM unless noted

Measured: growth

Cn1cc(-c2nnc(-c3cn(C)c4ncccc34)o2)c2ccccc21
active: A498 renal -20.3% | OVCAR-3 ovarian -12%
inactive: SK-MEL-2 melanoma 34.4% | EKVX NSCLC 49.9% | SN12C renal 28.4% | UO-31 renal 18% | TK-10 renal 69.9% | ACHN renal 36% | CAKI-1 renal 30.9% | CCRF-CEM leukemia 49.8% | MOLT-4 leukemia 18.3% | SR leukemia 19.1% | RPMI-8226 leukemia 31.3% | OVCAR-8 ovarian 49.8% | OVCAR-5 ovarian 55.5% | OVCAR-4 ovarian 36.5% | IGROV1 ovarian 28% | HS 578T breast 30.9% | NCI/ADR-RES ovarian 11.9%

CCOC(=O)c1nn(C2CCCCO2)c2ccc(NC(=O)CN3CCOCC3)cc12 (stereo not given)
active: CCRF-CEM leukemia 1.49%
inactive: SK-MEL-2 melanoma 108% | EKVX NSCLC 100% | SN12C renal 101% | UO-31 renal 86.6% | TK-10 renal 109% | ACHN renal 99.6% | CAKI-1 renal 84.2% | A498 renal 99.9% | MOLT-4 leukemia 96.1% | SR leukemia 112% | RPMI-8226 leukemia 109% | OVCAR-8 ovarian 99.6% | OVCAR-5 ovarian 102% | OVCAR-4 ovarian 102% | IGROV1 ovarian 102% | OVCAR-3 ovarian 107% | HS 578T breast 99.3% | NCI/ADR-RES ovarian 104%

O=C1/C(=C\c2cccn2Cc2ccccc2)c2ccccc2N1c1c(Cl)cccc1Cl
active: OVCAR-4 ovarian -2.5% | OVCAR-3 ovarian 7.01%
inactive: SK-MEL-2 melanoma 45.7% | EKVX NSCLC 38.8% | SN12C renal 87.3% | UO-31 renal 50.2% | TK-10 renal 22.9% | ACHN renal 53.7% | CAKI-1 renal 55.8% | A498 renal 72.9% | CCRF-CEM leukemia 92.9% | MOLT-4 leukemia 86.6% | SR leukemia 90.6% | RPMI-8226 leukemia 60.2% | OVCAR-8 ovarian 90.8% | OVCAR-5 ovarian 38.7% | IGROV1 ovarian 28.2% | HS 578T breast 83.2% | NCI/ADR-RES ovarian 70.9%

COc1cc(NCc2cn(-c3ccc(C(=O)O)cc3)nc2-c2ccc(C(=O)O)cc2)cc(OC)c1OC
active: CCRF-CEM leukemia -17.9%
inactive: SK-MEL-2 melanoma 102% | EKVX NSCLC 93.1% | SN12C renal 94.7% | UO-31 renal 88.9% | TK-10 renal 91.6% | ACHN renal 102% | CAKI-1 renal 87.9% | A498 renal 66% | MOLT-4 leukemia 110% | SR leukemia 114% | RPMI-8226 leukemia 93.2% | OVCAR-8 ovarian 101% | OVCAR-5 ovarian 94.8% | OVCAR-4 ovarian 94.4% | IGROV1 ovarian 97.1% | OVCAR-3 ovarian 106% | HS 578T breast 95.6% | NCI/ADR-RES ovarian 107%

O=C1CC(c2ccc3c(c2)OCO3)Nc2ccccc21 (stereo not given)
inactive: SK-MEL-2 melanoma 40.1% | EKVX NSCLC 48.1% | SN12C renal 34.4% | UO-31 renal 43.9% | TK-10 renal 40.1% | ACHN renal 46.9% | CAKI-1 renal 33.9% | CCRF-CEM leukemia 10.8% | MOLT-4 leukemia 62.7% | SR leukemia 19% | RPMI-8226 leukemia 15.4% | OVCAR-8 ovarian 22.3% | OVCAR-5 ovarian 54.3% | OVCAR-4 ovarian 51.7% | IGROV1 ovarian 53.5% | HS 578T breast 20.2%
active: A498 renal -11.2% | OVCAR-3 ovarian -19.5% | NCI/ADR-RES ovarian 1.78%

COc1ccc(/C=C2\N=C(Nc3ccccc3)N(NC(=O)c3ccccn3)C2=O)cc1
inactive: SK-MEL-2 melanoma 102% | EKVX NSCLC 91.5% | SN12C renal 94.7% | UO-31 renal 72.3% | TK-10 renal 127% | ACHN renal 99.4% | CAKI-1 renal 87.5% | A498 renal 81.5% | CCRF-CEM leukemia 99.2% | MOLT-4 leukemia 76.7% | SR leukemia 95.2% | RPMI-8226 leukemia 88.2% | OVCAR-8 ovarian 100% | OVCAR-5 ovarian 122% | OVCAR-4 ovarian 90% | IGROV1 ovarian 95.7% | OVCAR-3 ovarian 105% | HS 578T breast 95.3% | NCI/ADR-RES ovarian 97%

COc1ncc(-c2ccc3nccc(C#CCCCCC(=O)O)c3c2)cc1NS(=O)(=O)c1ccc(F)cc1F
inactive: SK-MEL-2 melanoma 31.3% | EKVX NSCLC 22% | SN12C renal 40.8% | UO-31 renal 12.5% | ACHN renal 32% | CAKI-1 renal 14.1% | CCRF-CEM leukemia 24.4% | MOLT-4 leukemia 29% | SR leukemia 63.8% | RPMI-8226 leukemia 47.4% | OVCAR-8 ovarian 35.4% | OVCAR-5 ovarian 22.7% | OVCAR-4 ovarian 50.3% | OVCAR-3 ovarian 19.8% | NCI/ADR-RES ovarian 56%
active: TK-10 renal 3.96% | A498 renal -34.5% | IGROV1 ovarian -13% | HS 578T breast -10.2%

Cc1ccc(-c2cn(C/C=C3\C=CN(S(=O)(=O)c4ccccc4)CC3)nn2)cc1
active: CCRF-CEM leukemia 3.1%
inactive: SK-MEL-2 melanoma 101% | EKVX NSCLC 101% | SN12C renal 91.9% | UO-31 renal 72.6% | TK-10 renal 115% | ACHN renal 95.8% | CAKI-1 renal 76.5% | A498 renal 94.3% | MOLT-4 leukemia 106% | SR leukemia 108% | RPMI-8226 leukemia 102% | OVCAR-8 ovarian 100% | OVCAR-5 ovarian 120% | OVCAR-4 ovarian 74.2% | IGROV1 ovarian 104% | OVCAR-3 ovarian 108% | HS 578T breast 97.2% | NCI/ADR-RES ovarian 99.6%

Cc1ccc(-c2cc(-c3ccc(C)cc3)nc(N3CCN(CCNc4ccnc5cc(Cl)ccc45)CC3)n2)cc1
inactive: SK-MEL-2 melanoma 65.4% | EKVX NSCLC 74% | SN12C renal 34.7% | ACHN renal 72.9% | CAKI-1 renal 32.7% | A498 renal 47.1% | MOLT-4 leukemia 38.9% | RPMI-8226 leukemia 19.4% | OVCAR-8 ovarian 25.4% | OVCAR-5 ovarian 79.4%
active: UO-31 renal -27.8% | TK-10 renal 0.923% | CCRF-CEM leukemia 8.72% | SR leukemia -1.09% | OVCAR-4 ovarian -59.4% | IGROV1 ovarian 5.07% | OVCAR-3 ovarian -53.6% | HS 578T breast -22.6% | NCI/ADR-RES ovarian 6.51%

CCCCCn1c(C)cc(/C=C\c2ccc3cc(C)ccc3[n+]2C)c1C
active: SK-MEL-2 melanoma -81.9% | EKVX NSCLC -47.9% | SN12C renal -90.3% | UO-31 renal -61.4% | TK-10 renal -57.6% | ACHN renal -89.3% | CAKI-1 renal -80.3% | A498 renal -46% | CCRF-CEM leukemia -13.3% | MOLT-4 leukemia 7.02% | SR leukemia 9.57% | RPMI-8226 leukemia -43.5% | OVCAR-8 ovarian -69.5% | OVCAR-4 ovarian -8.22% | IGROV1 ovarian -84% | OVCAR-3 ovarian -72.7% | HS 578T breast -24.4%
inactive: OVCAR-5 ovarian 12% | NCI/ADR-RES ovarian 59.1%

Cc1ccc(NC(=O)N[C@@H](Cc2cc(F)cc(F)c2)C(=O)N[C@@H]2C(=O)N3CCC[C@H]3C(=O)N3CCOC[C@H]3C(=O)N[C@@H](C)C(=O)N3C[C@H](C)C[C@H]3C(=O)O[C@H]2C)cc1
active: A498 renal -3.1%
inactive: SK-MEL-2 melanoma 40.7% | EKVX NSCLC 30.6% | SN12C renal 18.4% | UO-31 renal 28.4% | TK-10 renal 60.7% | ACHN renal 29.7% | CAKI-1 renal 16.5% | CCRF-CEM leukemia 58.3% | MOLT-4 leukemia 41% | SR leukemia 32% | RPMI-8226 leukemia 23% | OVCAR-8 ovarian 19.8% | OVCAR-5 ovarian 38% | OVCAR-4 ovarian 12.8% | IGROV1 ovarian 47.2% | OVCAR-3 ovarian 18.9% | HS 578T breast 41.9% | NCI/ADR-RES ovarian 91.5%

CCOC(=O)c1nn(C2CCCCO2)c2ccc(NS(=O)(=O)c3ccc(C)cc3)cc12 (stereo not given)
inactive: SK-MEL-2 melanoma 106% | EKVX NSCLC 102% | SN12C renal 93.6% | UO-31 renal 82.7% | TK-10 renal 111% | ACHN renal 94.3% | CAKI-1 renal 77.8% | A498 renal 62.9% | CCRF-CEM leukemia 98.9% | MOLT-4 leukemia 86.2% | SR leukemia 107% | RPMI-8226 leukemia 98.3% | OVCAR-8 ovarian 96.9% | OVCAR-5 ovarian 110% | OVCAR-4 ovarian 87.2% | IGROV1 ovarian 102% | OVCAR-3 ovarian 104% | HS 578T breast 94.9% | NCI/ADR-RES ovarian 99.6%

C[C@]12CCc3nc(Nc4ccccc4)sc3C1=CC[C@@H]1[C@@H]2CC[C@]2(C)/C(=N/NC(N)=S)CC[C@@H]12
inactive: SK-MEL-2 melanoma 66.9% | EKVX NSCLC 78.2% | SN12C renal 49.2% | UO-31 renal 60% | TK-10 renal 38.3% | ACHN renal 31.6% | CAKI-1 renal 49.6% | A498 renal 48% | CCRF-CEM leukemia 18.7% | SR leukemia 13.1% | OVCAR-8 ovarian 56.9% | OVCAR-5 ovarian 91.5% | OVCAR-4 ovarian 35.9% | IGROV1 ovarian 69.1% | HS 578T breast 55.9% | NCI/ADR-RES ovarian 53.6%
active: MOLT-4 leukemia 8.01% | RPMI-8226 leukemia -1.05% | OVCAR-3 ovarian -21.2%

Clc1ccc2nc(-c3ccc(-c4ccc(/C=N/NC5=NCCN5)cc4)s3)cn2c1
active: SR leukemia 8.33%
inactive: SK-MEL-2 melanoma 110% | EKVX NSCLC 90.8% | SN12C renal 88.6% | UO-31 renal 72.8% | TK-10 renal 123% | ACHN renal 103% | CAKI-1 renal 106% | A498 renal 76.6% | CCRF-CEM leukemia 76.3% | MOLT-4 leukemia 79.7% | RPMI-8226 leukemia 53.5% | OVCAR-8 ovarian 102% | OVCAR-5 ovarian 107% | OVCAR-4 ovarian 87.1% | IGROV1 ovarian 94.6% | OVCAR-3 ovarian 109% | HS 578T breast 92.6% | NCI/ADR-RES ovarian 99.3%

Cc1c(Cn2cc(COc3ccc(Br)cc3)nn2)c(C)c(Cn2cc(COc3ccc(Br)cc3)nn2)c(C)c1Cn1cc(COc2ccc(Br)cc2)nn1
inactive: SK-MEL-2 melanoma 87.9% | EKVX NSCLC 99.5% | SN12C renal 92.6% | UO-31 renal 85.5% | TK-10 renal 67.4% | ACHN renal 66.7% | CAKI-1 renal 75.1% | A498 renal 80.6% | CCRF-CEM leukemia 83% | MOLT-4 leukemia 103% | SR leukemia 63.2% | RPMI-8226 leukemia 97.9% | OVCAR-8 ovarian 95.1% | OVCAR-5 ovarian 96.8% | OVCAR-4 ovarian 87.3% | IGROV1 ovarian 90.7% | OVCAR-3 ovarian 88.7% | HS 578T breast 96.8% | NCI/ADR-RES ovarian 101%
